# Values without a mark were called inactive. Results filed as inconclusive are left out. A call without a number means that no potency is given here. Active and inactive are the calls of the source. Unless noted, calls come from the whole dose curve; as a rule, active = well fitted curve in the direction sought with a large enough effect in the repeat runs; inconclusive = weak or mixed curves; inactive = no such curve, though single readings can be large; an effect the other way counts as inactive or inconclusive. Positions of bridges follow the written chain, without caps; N, C: chain ends. Non-standard residues stand in square brackets, D forms with d. Residues, ends and D or L forms follow the SMILES beside them. hArg = N=C(N)NCCCC[C@H](N)C(=O)O; Mpa = O=C(O)CCS
# Columns and labels:
# [1] = qHTS assay to identify small molecule antagonists of the estrogen related receptor signaling pathway with the pleiotropic PPARgamma coactivator (PGC) from Tox21 10K library - cell viability counter screen (AID 1224840; active = well fitted cell-killing curve with a large enough effect in the repeat runs, not every such curve was filed as active; note: nearly all actives have a fitted effect of over 40% in size)
# In short: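 Following seeding of 2,000 PGC/ERR cells/well and 6 hours' incubation, test compounds were delivered in DMSO. The plates then sat 17.5 hours at 37 C before a fluorogenic live-cell protease reagent (CellTiter-Fluor) was read after 30 min.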
# [2] = molecular target: Thyrotropin receptor (Homo sapiens) (UniProt P16473); experiment: qHTS assay to identify small molecule agonists of the thyroid stimulating hormone receptor (TSHR) signaling pathway (AID 1224843; calls by dose curve; note: nearly all actives have a fitted effect of over 45% in size)
# In short: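 Steps: seed 800 TSHR-HEK293 cells per well; add test compound and hold 30 min at ambient temperature; dispense cAMP-d2 then anti-cAMP cryptate; incubate 1 h at ambient; measure fluorescence intensity.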
# [3] = qHTS assay to identify small molecule agonists of the hypoxia (HIF-1) signaling pathway - cell viability counter screen (AID 1224844; calls by dose curve; note: nearly all actives have a fitted effect of over 50% in size)
# In short: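 Cells (HRE-bla ME-180, 2,000 per well) sat 5 hrs at 37C, got compound for 17 hrs, were read for CCF4-AM FRET, and were finally lysed with CellTiter-Glo for a 30 min room-temperature luminescence read.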
# [4] = qHTS assay to identify small molecule agonists of the hypoxia (HIF-1) signaling pathway (AID 1224846; active = well fitted activation curve with a large enough effect in the signal ratio in the repeat runs, not every such curve was filed as active; the % refers to the signal ratio)
# In short: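 A low-serum medium (0.5% dialyzed FBS) holding 2,000 HRE-bla ME-180 cells per well is preincubated for 5 hrs, dosed with compounds by pintool, and kept a further 17 hrs at 37C, 5% CO2 before CCF4-AM FRET detection of beta-lactamase.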
# [5] = qHTS assay to identify small molecule agonists of H2AX - cell viability counter screen (AID 1224847; calls by dose curve; note: top concentration of the series differs between compounds; nearly all actives have a fitted effect of over 30% in size)
# In short: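 Counter-screen for viability: CellTiter-Glo ATP luminescence read after 3 h compound treatment (15-point titration, 0.76% DMSO final) of CHO-K1 cells at 37C, with 30 min room-temperature reagent incubation.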
# [6] = qHTS RealTime-Glo MT Cell Viability Assay in HepG2 cells - 24 hour (AID 1224867); note: nearly all actives have a fitted effect of over 50% in size
# In short: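 Cells + NanoLuc/prosubstrate dispensed (600 cells/well) → 5 h at 37 C/5% CO2 → compounds in DMSO transferred → 40 h incubation at 37 C, luminescence read at 0, 8, 16, 24, 32, 40 h.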
# [7] = qHTS RealTime-Glo MT Cell Viability Assay in HEK293 cells - 32 hour (AID 1224868); note: nearly all actives have a fitted effect of over 50% in size; note: potency is the fitted concentration of half-maximal effect
# In short: (§1)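 Tox21 10K qHTS, HEK293, 600 cells/well, RealTime-Glo reagent co-dispensed with cells; 5 h preincubation, compound by pintool, 37 C, luminescence at 0–40 h.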
# [8] = A CellTox Green Cytotoxicity Assay to monitor cytotoxicity in HEK293 cells - 0 hour (AID 1224869); note: nearly all actives have a fitted effect of over 50% in size
# In short: (§2)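 Fluorescence intensity, read at 0, 8, 16, 24, 32 and 40 h of compound treatment, reflected dye binding to DNA of dead HEK293 cells; compounds (23 nL, DMSO) were added 5 h after plating cells with reagent.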
# [9] = qHTS RealTime-Glo MT Cell Viability Assay in HepG2 cells - 40 hour (AID 1224870); note: nearly all actives have a fitted effect of over 50% in size
# In short: (§3)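 HepG2 cells (600/well) mixed with RealTime-Glo MT reagent, settled 5 h at 37 C/5% CO2 before compound addition. Nonlytic NanoLuc luminescence from viable-cell prosubstrate reduction read repeatedly during 40 h treatment at 37 C.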
# [10] = A CellTox Green Cytotoxicity Assay to monitor cytotoxicity in HEK293 cells - 40 hour (AID 1224871); note: nearly all actives have a fitted effect of over 45% in size
# In short: as §2
# [11] = qHTS RealTime-Glo MT Cell Viability Assay in HepG2 cells - 8 hour (AID 1224873); note: nearly all actives have a fitted effect of over 55% in size
# In short: as §3
# [12] = qHTS RealTime-Glo MT Cell Viability Assay in HEK293 cells - 40 hour (AID 1224874); conditions: RealTime-Glo luminescence; max response: hits give low values; note: nearly all actives have a fitted effect of over 50% in size; note: potency is the fitted concentration of half-maximal effect
# In short: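 Viable HEK293 cells reduce a cell-permeant prosubstrate; the product diffuses out and is consumed by NanoLuc in the medium to give light. Compounds went in after a 5 h incubation and plates were read over the treatment course.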
# [13] = A CellTox Green Cytotoxicity Assay to monitor cytotoxicity in HepG2 cells - 16 hour (AID 1224876); note: nearly all actives have a fitted effect of over 45% in size
# In short: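 Using 1536-well format, dye-containing HepG2 suspension was seeded, allowed 5 h at 37 C/5% CO2, dosed by pintool with compounds, positive and negative controls, and imaged for fluorescence across 40 h.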
# [14] = qHTS RealTime-Glo MT Cell Viability Assay in HEK293 cells - 16 hour (AID 1224872); note: nearly all actives have a fitted effect of over 50% in size; note: potency is the fitted concentration of half-maximal effect
# In short: as §1
# [15] = A CellTox Green Cytotoxicity Assay to monitor cytotoxicity in HEK293 cells - 24 hour (AID 1224875); note: series mostly up to about 77 µM; nearly all actives have a fitted effect of over 45% in size
# In short: as §2
# [16] = qHTS assay to identify small molecule agonists of H2AX (AID 1224845; active = well fitted activation curve with a large enough effect in the signal ratio in the repeat runs, not every such curve was filed as active; the % refers to the signal ratio)
# In short: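 Wild-type CHO-K1 cells, plated overnight, exposed 3hr at 37C to 15 concentrations (0.76% DMSO final). Lysed, then HTRF anti-pH2AX (S139) cryptate and anti-H2AX-d2 antibodies, 24 hr room temperature; 665/620 nm emission read.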
# Sequence of Thyrotropin receptor (Homo sapiens) (P16473 whole entry, looked up): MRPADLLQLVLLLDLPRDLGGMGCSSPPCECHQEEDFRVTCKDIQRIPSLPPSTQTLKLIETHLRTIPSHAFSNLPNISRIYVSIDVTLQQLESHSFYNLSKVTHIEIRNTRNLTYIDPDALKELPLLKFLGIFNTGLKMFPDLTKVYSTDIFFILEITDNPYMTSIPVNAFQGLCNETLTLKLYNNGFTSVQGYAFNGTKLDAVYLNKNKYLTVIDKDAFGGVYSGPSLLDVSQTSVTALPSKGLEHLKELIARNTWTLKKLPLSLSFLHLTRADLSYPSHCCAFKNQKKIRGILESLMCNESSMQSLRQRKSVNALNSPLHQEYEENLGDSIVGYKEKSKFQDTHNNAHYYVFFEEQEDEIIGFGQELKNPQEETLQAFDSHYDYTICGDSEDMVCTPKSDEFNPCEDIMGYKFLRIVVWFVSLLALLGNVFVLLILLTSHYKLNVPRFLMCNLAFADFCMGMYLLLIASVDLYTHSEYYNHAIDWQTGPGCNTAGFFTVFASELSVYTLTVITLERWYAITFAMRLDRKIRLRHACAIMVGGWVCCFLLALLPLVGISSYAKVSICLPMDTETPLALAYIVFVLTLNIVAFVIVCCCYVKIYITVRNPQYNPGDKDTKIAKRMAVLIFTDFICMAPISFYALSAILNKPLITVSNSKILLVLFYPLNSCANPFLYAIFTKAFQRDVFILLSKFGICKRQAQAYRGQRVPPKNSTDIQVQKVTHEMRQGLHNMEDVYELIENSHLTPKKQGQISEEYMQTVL
Compound,outcome [1],outcome [2],outcome [3],outcome [4],outcome [5],outcome [6],Potency [7],Potency [8],outcome [9],Potency [10],outcome [11],max response [12] [%],Potency [13],Potency [14],Potency [15],outcome [16],Potency [12]
CC1(C)O[C@H]2CC(=O)OC[C@]23[C@H]2CC[C@@]4(C)[C@H](c5ccoc5)OC(=O)[C@H]5O[C@]54[C@]2(C)C(=O)C[C@@H]13,inactive,inactive,inactive,inactive,inactive,inactive,inactive,inactive,inactive,inactive,inactive,3.36,inactive,–,–,–,–
C#CCN[C@@H]1CCc2ccccc21,inactive,inactive,inactive,inactive,inactive,inactive,inactive,inactive,–,–,inactive,-4.89,inactive,inactive,inactive,–,–
Cc1ccnc(N)c1,inactive,inactive,inactive,inactive,inactive,–,inactive,inactive,inactive,inactive,inactive,-4.39,inactive,inactive,inactive,–,–
Cc1ccc2c(c1)C(=O)c1ccccc1C2=O,inactive,inactive,inactive,inactive,inactive,inactive,inactive,inactive,inactive,inactive,inactive,5.01,inactive,inactive,inactive,–,–
CC(=O)CCc1ccc(OC(C)=O)cc1,inactive,inactive,inactive,inactive,inactive,inactive,inactive,inactive,inactive,inactive,inactive,2.75,inactive,inactive,–,–,–
C=C(C)[C@@H]1CC=C(C)C(=O)C1,inactive,inactive,inactive,inactive,inactive,inactive,inactive,inactive,inactive,–,inactive,-8.2,inactive,inactive,–,–,–
C/C(=C1\CCOC(=O)S1)N(C=O)Cc1cnc(C)nc1N,inactive,inactive,inactive,inactive,inactive,inactive,inactive,inactive,inactive,inactive,inactive,3.03,inactive,inactive,inactive,–,–
CC(CO)(CO)CO,inactive,inactive,inactive,inactive,inactive,inactive,inactive,inactive,inactive,–,inactive,2.55,inactive,inactive,inactive,–,–
CC(C)=CCC[C@@](C)(O)[C@H]1CC=C(C)CC1,inactive,inactive,inactive,inactive,inactive,inactive,inactive,inactive,–,inactive,inactive,-0.631,inactive,inactive,inactive,–,–
O=C[O][Al]([O]C=O)[O]C=O,inactive,inactive,inactive,inactive,inactive,–,inactive,inactive,–,inactive,inactive,5.61,inactive,inactive,inactive,–,–
OCC1CCC(CO)CC1 (configuration not stated),inactive,inactive,–,inactive,inactive,inactive,inactive,inactive,inactive,inactive,inactive,6.03,inactive,inactive,inactive,inactive,–
Cn1c(=O)c2c(ncn2CCO)n(C)c1=O,inactive,inactive,inactive,–,inactive,inactive,inactive,inactive,inactive,inactive,inactive,3.56,–,inactive,inactive,–,–
CO[C@@]1(NC(=O)Cc2cccs2)C(=O)N2C(C(=O)O)=C(COC(N)=O)CS[C@@H]21,inactive,inactive,inactive,–,inactive,–,inactive,inactive,inactive,inactive,inactive,0.152,inactive,–,–,–,–
COc1c2occc2c(OC)c2c(=O)cc(C)oc12,inactive,inactive,inactive,–,inactive,inactive,9.52 µM (active),inactive,–,–,inactive,–,inactive,9.52 µM (active),inactive,–,9.52 µM (active)
COc1cc2c(cc1OC)CN(C(=O)[C@H](C)N[C@@H](CCc1ccccc1)C(=O)O)[C@H](C(=O)O)C2,inactive,inactive,inactive,inactive,inactive,inactive,inactive,inactive,inactive,inactive,inactive,2.78,inactive,inactive,inactive,–,–
CC(C)NC(=O)c1ccc(C=O)cc1,inactive,inactive,–,inactive,inactive,inactive,inactive,inactive,inactive,inactive,inactive,0.577,inactive,inactive,–,inactive,–
NC(=O)[C@@H]1CSSCCC(=O)N[C@@H](CCCCN=C(N)N)C(=O)NCC(=O)N[C@@H](CC(=O)O)C(=O)N[C@@H](Cc2c[nH]c3ccccc23)C(=O)N2CCC[C@H]2C(=O)N1 ([Mpa][hArg]GDWPC-NH2; disulfide 1-7),inactive,inactive,inactive,inactive,inactive,inactive,inactive,inactive,inactive,inactive,inactive,0,inactive,–,inactive,–,–
